{"source": "paper PMC10726135", "about": "“HNF4α isoforms regulate the circadian balance between carbohydrate and lipid metabolism in the liver”", "note": "Whole data set: some 18,000 sequences, median “log2 normalized intensity” near 0.39, cut for the highest 2% near 6.6. This is one part of a sample in which the highest values are shown more often than they occur.", "data": [{"target": "T1, HNF4alpha2 (COS-7 nuclear extract) (Homo sapiens, UniProt P41235 1-474)", "T1 sequence": "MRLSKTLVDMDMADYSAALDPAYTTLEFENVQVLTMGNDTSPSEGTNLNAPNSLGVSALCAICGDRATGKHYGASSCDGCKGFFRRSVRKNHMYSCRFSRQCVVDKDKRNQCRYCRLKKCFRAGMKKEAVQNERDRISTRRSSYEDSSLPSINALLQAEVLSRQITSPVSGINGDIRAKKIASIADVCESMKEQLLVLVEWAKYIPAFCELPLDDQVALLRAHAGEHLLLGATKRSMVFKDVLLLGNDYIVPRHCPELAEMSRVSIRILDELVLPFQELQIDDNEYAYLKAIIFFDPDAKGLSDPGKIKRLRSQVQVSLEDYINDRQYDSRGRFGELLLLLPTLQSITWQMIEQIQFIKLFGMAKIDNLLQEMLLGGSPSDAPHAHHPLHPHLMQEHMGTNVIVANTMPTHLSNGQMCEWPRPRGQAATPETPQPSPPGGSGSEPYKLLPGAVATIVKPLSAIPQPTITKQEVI", "experiment": "protein-binding microarray; COS-7 nuclear extract on double-stranded Agilent 4x180k PBM; binding buffer, salt, pH and temperature not given in the material; high values mean tight binding", "settings": "chain copies: 2; label: 3' end of strand 1 on the slide; dsDNA, one strand shown", "in_short": "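A human HNF4α isoform was expressed in COS-7 cells by transient CaPO4 transfection, and nuclear extracts were prepared. These were applied to a custom Agilent SurePrint G3 4x180k array carrying ~44,000 test sequences in quadruplicate as double-stranded ~60-nt oligonucleotides, and an Agilent G2565CA scanner imaged bound HNF4α at 2-µm resolution. The background-corrected, normalized gProcessedSignal from Agilent software was used as the binding signal.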", "units": {"binding signal": "log2 normalized intensity"}, "values": [{"sequence": "CATCATCTTGTAATCTGCTTCCAGTTCCATGCCTAGGGAGATTAGAGTATCGGTCGA", "binding signal": 0.0747}, {"sequence": "ACCTTTGACCTGGTACTATGACCTTTCACCGCCTAGGGAGATTAGAGTATCGGTCGA", "binding signal": 7.01}, {"sequence": "CTAAGAGATTTGAATATGTACATGGACTTTGCCTAGGGAGATTAGAGTATCGGTCGA", "binding signal": 6.19}, {"sequence": "TTTTTTCAAGTGTTAGCTGTTTCCAAATATGCCTAGGGAGATTAGAGTATCGGTCGA", "binding signal": 1.42}, {"sequence": "AACGGCCCAGGGTTAGAGGATGACCTTCCCGCCTAGGGAGATTAGAGTATCGGTCGA", "binding signal": 2.99}, {"sequence": "GCCTGCCCCTCTGACCTCTCCTCCTACCTTGCCTAGGGAGATTAGAGTATCGGTCGA", "binding signal": 3.24}, {"sequence": "CATTGACTTTGCCTTTTGGCTAAAGTCCAAGCCTAGGGAGATTAGAGTATCGGTCGA", "binding signal": 4.16}, {"sequence": "AGAGAGTTCTATGGGATGACCTTTGAGCAAGCCTAGGGAGATTAGAGTATCGGTCGA", "binding signal": 6.93}, {"sequence": "AGAACCTGCCCATGACCTTTGGACTGTGACGCCTAGGGAGATTAGAGTATCGGTCGA", "binding signal": 9.54}, {"sequence": "TCCTGATCTTTGACCTGGAGCATGACCCTTGCCTAGGGAGATTAGAGTATCGGTCGA", "binding signal": 4.86}, {"sequence": "ACCATCCACGGATGCATGATTGCTCTCTACGCCTAGGGAGATTAGAGTATCGGTCGA", "binding signal": -0.932}, {"sequence": "AGATGGGGTGAACTTTGGACCACATATAGAGCCTAGGGAGATTAGAGTATCGGTCGA", "binding signal": 7.14}, {"sequence": "ACCACTTTGAAATAGTGACCTCTGCTGGCCGCCTAGGGAGATTAGAGTATCGGTCGA", "binding signal": 2.65}, {"sequence": "CTGCAGATTGACTCAGGCATTCTGACCTTTGCCTAGGGAGATTAGAGTATCGGTCGA", "binding signal": 6.93}, {"sequence": "GGTGACCCCTCAGTTTTTCTCTTTTGACCTGCCTAGGGAGATTAGAGTATCGGTCGA", "binding signal": 4.09}, {"sequence": "GTCAAGCAATGATCTTCATGAACTTCTGTCGCCTAGGGAGATTAGAGTATCGGTCGA", "binding signal": 1.26}, {"sequence": "ATCCCCGCTCCCCTCCCCCACCCGCGGTCCGCCTAGGGAGATTAGAGTATCGGTCGA", "binding signal": 6.38}, {"sequence": "CAGTGGGGGGGGGGGGGGGGGTGTGTCTGTGCCTAGGGAGATTAGAGTATCGGTCGA", "binding signal": 1.34}, {"sequence": "ATTGGCTTGGCTGTGTCCCTTGACCAAAGGGCCTAGGGAGATTAGAGTATCGGTCGA", "binding signal": 2.07}, {"sequence": "TGCGTGTTATCTATGGAACATGGACTTTGAGCCTAGGGAGATTAGAGTATCGGTCGA", "binding signal": 8.74}, {"sequence": "TCTAAGATTGGCCCTGATAATCAATCCAGCGCCTAGGGAGATTAGAGTATCGGTCGA", "binding signal": -0.941}, {"sequence": "GATGTTCGTTTGGATCGCTTGGCTCAGGCCGCCTAGGGAGATTAGAGTATCGGTCGA", "binding signal": -0.819}, {"sequence": "CAGTCTAGAATCTGCAGCCCCTTTTGGAATGCCTAGGGAGATTAGAGTATCGGTCGA", "binding signal": 2.02}, {"sequence": "GGAGGAGCTGTTTGACATCCAAAGTTTCCTGCCTAGGGAGATTAGAGTATCGGTCGA", "binding signal": 0.813}, {"sequence": "CCTGAGAGGCCAGTTTGACCTTTGCATTCTGCCTAGGGAGATTAGAGTATCGGTCGA", "binding signal": 7.56}, {"sequence": "CTATCACTGTCTAGCTGTGTAACCCTGGACGCCTAGGGAGATTAGAGTATCGGTCGA", "binding signal": 1.48}, {"sequence": "CTGGTCGACCTCCCCGTCACCCTCCCCGCCGCCTAGGGAGATTAGAGTATCGGTCGA", "binding signal": 6}, {"sequence": "GAGGTGGGCCCAGGGTTCTCTGTGACCTTTGCCTAGGGAGATTAGAGTATCGGTCGA", "binding signal": 6.79}, {"sequence": "ATGACCTTTGACTGAGATGGGAGCAGTGCTGCCTAGGGAGATTAGAGTATCGGTCGA", "binding signal": 2.23}, {"sequence": "AAAAAACCCTAGAGATGTACACAGTTCAAAGCCTAGGGAGATTAGAGTATCGGTCGA", "binding signal": -0.874}, {"sequence": "TGGAAGTCGCCGTGAGGTTATTTGCAGACTGCCTAGGGAGATTAGAGTATCGGTCGA", "binding signal": 0.0984}, {"sequence": "TTCCTGAAGATCGCAGACTTTGGACTCTGCGCCTAGGGAGATTAGAGTATCGGTCGA", "binding signal": 7.83}, {"sequence": "ATCCTTACACAGCAGCTTTAGTCAGAGATTGCCTAGGGAGATTAGAGTATCGGTCGA", "binding signal": -0.896}, {"sequence": "GTTTAACTGACCCAGGGAGAAAGGTCAGGGGCCTAGGGAGATTAGAGTATCGGTCGA", "binding signal": 2.86}, {"sequence": "AGGCCTGGAACCTGTCTGACAGGATGAATTGCCTAGGGAGATTAGAGTATCGGTCGA", "binding signal": -0.627}, {"sequence": "GATTGGACTTTGGCCTGTGAATCCACATTCGCCTAGGGAGATTAGAGTATCGGTCGA", "binding signal": 5.98}, {"sequence": "GATGTTTAGCTATCAGTGTTGACCTCTGGAGCCTAGGGAGATTAGAGTATCGGTCGA", "binding signal": 5.32}, {"sequence": "TTTCTCTTTTGACCTTTGGACTTTCACATTGCCTAGGGAGATTAGAGTATCGGTCGA", "binding signal": 10.5}, {"sequence": "GAGGGTGGGTTCAAAGGTCAGAAAAAGCTGGCCTAGGGAGATTAGAGTATCGGTCGA", "binding signal": 6.66}, {"sequence": "TATTCAAACAGAGGACAGTTGTGTTTGTTGGCCTAGGGAGATTAGAGTATCGGTCGA", "binding signal": 1.96}, {"sequence": "AGCAATACATTGAACTTTGAACACCTCTTCGCCTAGGGAGATTAGAGTATCGGTCGA", "binding signal": 5.41}, {"sequence": "TTACTCATGTGGTCCTAAGACTAACCTTTGGCCTAGGGAGATTAGAGTATCGGTCGA", "binding signal": 3.37}]}]}
